Data: paper PMC7862700, “An all-to-all approach to the identification of sequence-specific readers for epigenetic DNA modifications on cytosine”

Columns and labels:
Experiment in all cases: DAPPL (digital affinity profiling via proximity ligation, sequencing); 10 mM Tris-HCl pH 7.5, 50 mM NaCl, 1 mM DTT, 4% glycerol, room temperature, 30 min; GST-TFs on glutathione beads, 16-mer random dsDNA library, 0.1% formaldehyde crosslink after washing; high values mean tight binding
FLI1 = molecular target: T1, FLI1 (Homo sapiens, UniProt Q01543 1-452); conditions: protein: recombinant; tags: N-terminal GST; dsDNA, one strand shown
T1 sequence: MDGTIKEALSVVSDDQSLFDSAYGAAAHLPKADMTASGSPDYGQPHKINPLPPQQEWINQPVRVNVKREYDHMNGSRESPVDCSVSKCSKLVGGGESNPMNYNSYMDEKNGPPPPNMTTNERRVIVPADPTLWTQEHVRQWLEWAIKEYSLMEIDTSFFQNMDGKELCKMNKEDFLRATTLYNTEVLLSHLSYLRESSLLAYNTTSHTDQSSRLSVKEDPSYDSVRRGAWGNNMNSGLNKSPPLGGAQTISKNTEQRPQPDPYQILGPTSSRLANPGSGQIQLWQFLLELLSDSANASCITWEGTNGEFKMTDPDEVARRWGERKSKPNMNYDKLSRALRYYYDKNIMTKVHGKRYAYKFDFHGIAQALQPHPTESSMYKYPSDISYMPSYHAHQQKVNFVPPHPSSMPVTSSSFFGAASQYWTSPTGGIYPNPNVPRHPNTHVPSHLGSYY
Outline: (§1)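 Sequencing on an Illumina NextSeq500 followed washing, crosslinking with 0.1% formaldehyde, proximity ligation (BsaI/T4 ligase, 1 h, 37 °C) and PCR amplification of pools that had been incubated for 30 min at room temperature with 200 nmole of a random double-stranded 16-mer DNA library in Tris/NaCl/DTT/glycerol buffer. Each pool held DNA-barcoded human transcription factors, expressed in yeast as GST fusions and captured on glutathione beads, plus a tag-only sample. Binding signal is a hexamer's read frequency for a factor divided by its frequency in the tag-only sample.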

ELK1 = molecular target: T2, ELK1 (Homo sapiens, UniProt P19419 1-428); conditions: protein: recombinant; tags: N-terminal GST; dsDNA, one strand shown
T2 sequence: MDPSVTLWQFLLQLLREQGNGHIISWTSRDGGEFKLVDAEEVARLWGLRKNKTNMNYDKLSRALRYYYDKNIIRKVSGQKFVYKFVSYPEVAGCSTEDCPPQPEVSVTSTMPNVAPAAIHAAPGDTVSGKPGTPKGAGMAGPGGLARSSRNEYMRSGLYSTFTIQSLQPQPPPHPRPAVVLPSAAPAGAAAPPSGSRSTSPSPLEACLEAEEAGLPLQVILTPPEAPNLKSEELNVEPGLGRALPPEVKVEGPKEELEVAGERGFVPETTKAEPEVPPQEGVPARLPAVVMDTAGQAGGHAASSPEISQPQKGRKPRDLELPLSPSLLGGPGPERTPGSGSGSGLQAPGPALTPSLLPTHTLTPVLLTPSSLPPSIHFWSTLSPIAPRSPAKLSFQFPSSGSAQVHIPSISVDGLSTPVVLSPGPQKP
Outline: as §1

GABPA = molecular target: T3, GABPA (Homo sapiens, UniProt Q06546 1-454); conditions: protein: recombinant; tags: N-terminal GST; dsDNA, one strand shown
T3 sequence: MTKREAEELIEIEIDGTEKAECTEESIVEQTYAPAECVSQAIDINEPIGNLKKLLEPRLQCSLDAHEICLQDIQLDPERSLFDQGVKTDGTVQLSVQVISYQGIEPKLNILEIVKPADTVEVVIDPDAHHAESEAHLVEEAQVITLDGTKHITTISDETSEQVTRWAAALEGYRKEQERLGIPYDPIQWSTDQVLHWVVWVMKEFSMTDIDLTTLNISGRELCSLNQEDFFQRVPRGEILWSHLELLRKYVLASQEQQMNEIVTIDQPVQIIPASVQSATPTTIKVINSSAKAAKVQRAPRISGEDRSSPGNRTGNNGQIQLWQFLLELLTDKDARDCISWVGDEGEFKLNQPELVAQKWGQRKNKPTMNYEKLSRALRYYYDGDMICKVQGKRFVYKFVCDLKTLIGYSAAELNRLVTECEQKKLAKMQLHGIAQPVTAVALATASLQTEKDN
Outline: as §1

ERG = molecular target: T4, ERG (Homo sapiens, UniProt P11308 1-479); conditions: protein: recombinant; tags: N-terminal GST; dsDNA, one strand shown
T4 sequence: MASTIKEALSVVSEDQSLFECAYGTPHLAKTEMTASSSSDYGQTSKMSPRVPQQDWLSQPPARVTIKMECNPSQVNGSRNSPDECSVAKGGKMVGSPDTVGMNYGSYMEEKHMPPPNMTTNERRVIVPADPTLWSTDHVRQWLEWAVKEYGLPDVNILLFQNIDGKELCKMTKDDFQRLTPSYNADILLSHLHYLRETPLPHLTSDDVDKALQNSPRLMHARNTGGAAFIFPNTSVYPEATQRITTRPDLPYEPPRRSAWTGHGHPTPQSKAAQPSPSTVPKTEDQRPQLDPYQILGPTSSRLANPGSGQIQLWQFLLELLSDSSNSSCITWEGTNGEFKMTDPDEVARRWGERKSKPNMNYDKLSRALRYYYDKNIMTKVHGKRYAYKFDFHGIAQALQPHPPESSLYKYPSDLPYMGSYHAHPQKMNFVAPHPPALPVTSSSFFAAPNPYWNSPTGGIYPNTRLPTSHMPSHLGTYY
Outline: as §1

ELF1 = ELF1 (Homo sapiens, UniProt P32519 1-619); conditions: protein: recombinant; tags: N-terminal GST; dsDNA, one strand shown
Chain of ELF1 (P32519 whole entry): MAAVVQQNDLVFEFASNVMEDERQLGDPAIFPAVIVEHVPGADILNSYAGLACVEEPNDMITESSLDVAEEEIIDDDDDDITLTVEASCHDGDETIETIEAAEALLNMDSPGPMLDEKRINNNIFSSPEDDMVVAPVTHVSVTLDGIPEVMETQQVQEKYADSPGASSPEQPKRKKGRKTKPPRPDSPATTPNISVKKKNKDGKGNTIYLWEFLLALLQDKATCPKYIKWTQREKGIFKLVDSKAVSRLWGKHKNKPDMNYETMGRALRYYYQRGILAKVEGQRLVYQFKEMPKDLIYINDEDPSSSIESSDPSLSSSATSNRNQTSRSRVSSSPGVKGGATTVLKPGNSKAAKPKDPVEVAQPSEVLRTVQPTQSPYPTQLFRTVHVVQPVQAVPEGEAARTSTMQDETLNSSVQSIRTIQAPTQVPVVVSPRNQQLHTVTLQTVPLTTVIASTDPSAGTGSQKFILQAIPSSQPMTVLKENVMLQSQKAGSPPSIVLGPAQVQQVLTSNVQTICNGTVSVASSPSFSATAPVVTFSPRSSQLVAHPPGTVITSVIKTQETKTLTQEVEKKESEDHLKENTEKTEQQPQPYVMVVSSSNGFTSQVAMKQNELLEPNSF
Outline: as §1

EHF = molecular target: T5, EHF (Homo sapiens, UniProt Q9NZC4 1-300); conditions: protein: recombinant; tags: N-terminal GST; dsDNA, one strand shown
T5 sequence: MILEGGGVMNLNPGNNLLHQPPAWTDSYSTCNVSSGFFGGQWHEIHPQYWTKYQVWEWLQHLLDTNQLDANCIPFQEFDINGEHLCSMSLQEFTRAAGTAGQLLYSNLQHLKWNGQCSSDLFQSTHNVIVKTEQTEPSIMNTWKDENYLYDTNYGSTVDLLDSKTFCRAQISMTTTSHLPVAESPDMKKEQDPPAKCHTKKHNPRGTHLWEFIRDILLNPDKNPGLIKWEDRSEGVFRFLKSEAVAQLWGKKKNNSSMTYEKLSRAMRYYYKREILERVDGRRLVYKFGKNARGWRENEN
Outline: as §1

SPI1 = SPI1 (Homo sapiens, UniProt P17947 1-270); conditions: protein: recombinant; tags: N-terminal GST; dsDNA, one strand shown
Outline: as §1

SPIB = SPIB (Homo sapiens, UniProt Q01892 1-262); conditions: protein: recombinant; tags: N-terminal GST; dsDNA, one strand shown
Chain of SPIB (Q01892 whole entry): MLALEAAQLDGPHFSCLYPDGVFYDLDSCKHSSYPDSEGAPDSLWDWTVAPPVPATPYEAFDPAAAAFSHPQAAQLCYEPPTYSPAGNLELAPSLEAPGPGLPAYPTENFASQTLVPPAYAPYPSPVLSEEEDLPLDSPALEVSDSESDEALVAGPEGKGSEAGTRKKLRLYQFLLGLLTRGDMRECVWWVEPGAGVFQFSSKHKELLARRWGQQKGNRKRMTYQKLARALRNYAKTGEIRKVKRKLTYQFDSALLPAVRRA
Outline: as §1

ELK3 = molecular target: T6, ELK3 (Homo sapiens, UniProt P41970 1-407); conditions: protein: recombinant; tags: N-terminal GST; dsDNA, one strand shown
T6 sequence: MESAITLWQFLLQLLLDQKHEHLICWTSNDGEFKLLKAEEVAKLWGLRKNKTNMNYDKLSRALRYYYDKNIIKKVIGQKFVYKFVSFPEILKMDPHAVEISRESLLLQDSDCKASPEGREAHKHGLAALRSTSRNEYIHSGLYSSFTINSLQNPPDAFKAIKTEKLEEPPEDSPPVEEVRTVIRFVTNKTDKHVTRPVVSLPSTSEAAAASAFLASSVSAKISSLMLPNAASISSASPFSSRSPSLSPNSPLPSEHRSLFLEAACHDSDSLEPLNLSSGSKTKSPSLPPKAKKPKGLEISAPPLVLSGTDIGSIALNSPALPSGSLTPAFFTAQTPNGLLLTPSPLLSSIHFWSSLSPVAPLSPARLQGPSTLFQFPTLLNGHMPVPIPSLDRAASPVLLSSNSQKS
Outline: as §1

FEV = molecular target: T7, FEV (Homo sapiens, UniProt Q99581 1-238); conditions: protein: recombinant; tags: N-terminal GST; dsDNA, one strand shown
T7 sequence: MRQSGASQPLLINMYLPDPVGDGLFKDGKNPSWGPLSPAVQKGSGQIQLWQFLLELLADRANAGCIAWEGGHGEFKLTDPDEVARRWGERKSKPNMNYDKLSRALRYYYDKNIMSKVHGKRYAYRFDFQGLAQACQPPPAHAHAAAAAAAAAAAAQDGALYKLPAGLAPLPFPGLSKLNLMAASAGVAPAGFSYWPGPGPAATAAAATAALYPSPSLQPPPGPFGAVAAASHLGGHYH
Outline: as §1

ETV5 = ETV5 (Homo sapiens, UniProt P41161 1-510); conditions: protein: recombinant; tags: N-terminal GST; dsDNA, one strand shown
Chain of ETV5 (P41161 whole entry): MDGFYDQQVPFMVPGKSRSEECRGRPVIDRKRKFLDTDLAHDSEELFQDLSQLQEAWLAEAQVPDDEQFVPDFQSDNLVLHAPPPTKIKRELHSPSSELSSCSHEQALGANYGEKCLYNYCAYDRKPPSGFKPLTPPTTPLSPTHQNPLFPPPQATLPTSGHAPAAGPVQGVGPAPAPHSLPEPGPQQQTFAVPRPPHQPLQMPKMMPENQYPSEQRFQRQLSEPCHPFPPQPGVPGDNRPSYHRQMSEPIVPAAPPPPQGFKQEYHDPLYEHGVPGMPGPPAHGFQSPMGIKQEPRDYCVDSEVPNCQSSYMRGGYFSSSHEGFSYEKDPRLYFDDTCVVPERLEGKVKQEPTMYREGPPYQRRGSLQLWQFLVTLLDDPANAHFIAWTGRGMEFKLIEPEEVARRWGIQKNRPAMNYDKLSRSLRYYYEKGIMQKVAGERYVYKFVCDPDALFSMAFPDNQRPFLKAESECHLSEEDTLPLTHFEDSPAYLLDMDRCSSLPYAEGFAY
Outline: as §1

HSF1 = HSF1 (Homo sapiens, UniProt Q00613 1-529); conditions: protein: recombinant; tags: N-terminal GST; chain copies: 3; dsDNA, one strand shown
Chain of HSF1 (Q00613 whole entry): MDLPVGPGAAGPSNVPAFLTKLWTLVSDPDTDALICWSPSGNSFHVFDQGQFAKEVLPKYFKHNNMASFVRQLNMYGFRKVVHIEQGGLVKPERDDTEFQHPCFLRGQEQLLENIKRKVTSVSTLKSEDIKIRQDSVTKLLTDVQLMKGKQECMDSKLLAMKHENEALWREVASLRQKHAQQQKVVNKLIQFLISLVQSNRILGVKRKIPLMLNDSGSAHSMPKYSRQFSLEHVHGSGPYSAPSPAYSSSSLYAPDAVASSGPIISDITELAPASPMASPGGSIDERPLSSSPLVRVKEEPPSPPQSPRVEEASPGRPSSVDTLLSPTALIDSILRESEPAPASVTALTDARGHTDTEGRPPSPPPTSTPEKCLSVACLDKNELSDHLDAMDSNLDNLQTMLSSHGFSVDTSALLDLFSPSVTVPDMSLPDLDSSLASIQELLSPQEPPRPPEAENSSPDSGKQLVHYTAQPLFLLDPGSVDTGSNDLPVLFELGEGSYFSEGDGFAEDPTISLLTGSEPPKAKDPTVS
Outline: as §1

SPIC = molecular target: T8, SPIC (Homo sapiens, UniProt Q8N5J4 1-248); conditions: protein: recombinant; tags: N-terminal GST; dsDNA, one strand shown
T8 sequence: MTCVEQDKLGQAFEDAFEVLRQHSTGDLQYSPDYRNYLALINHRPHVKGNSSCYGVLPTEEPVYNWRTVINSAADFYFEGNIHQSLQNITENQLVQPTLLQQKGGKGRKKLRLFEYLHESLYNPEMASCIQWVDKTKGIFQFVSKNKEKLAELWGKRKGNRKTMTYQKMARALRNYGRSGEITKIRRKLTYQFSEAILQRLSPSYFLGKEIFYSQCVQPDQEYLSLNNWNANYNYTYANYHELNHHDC
Outline: as §1

ELF4 = ELF4 (Homo sapiens, UniProt Q99607 1-663); conditions: protein: recombinant; tags: N-terminal GST; dsDNA, one strand shown
Chain of ELF4 (Q99607 whole entry): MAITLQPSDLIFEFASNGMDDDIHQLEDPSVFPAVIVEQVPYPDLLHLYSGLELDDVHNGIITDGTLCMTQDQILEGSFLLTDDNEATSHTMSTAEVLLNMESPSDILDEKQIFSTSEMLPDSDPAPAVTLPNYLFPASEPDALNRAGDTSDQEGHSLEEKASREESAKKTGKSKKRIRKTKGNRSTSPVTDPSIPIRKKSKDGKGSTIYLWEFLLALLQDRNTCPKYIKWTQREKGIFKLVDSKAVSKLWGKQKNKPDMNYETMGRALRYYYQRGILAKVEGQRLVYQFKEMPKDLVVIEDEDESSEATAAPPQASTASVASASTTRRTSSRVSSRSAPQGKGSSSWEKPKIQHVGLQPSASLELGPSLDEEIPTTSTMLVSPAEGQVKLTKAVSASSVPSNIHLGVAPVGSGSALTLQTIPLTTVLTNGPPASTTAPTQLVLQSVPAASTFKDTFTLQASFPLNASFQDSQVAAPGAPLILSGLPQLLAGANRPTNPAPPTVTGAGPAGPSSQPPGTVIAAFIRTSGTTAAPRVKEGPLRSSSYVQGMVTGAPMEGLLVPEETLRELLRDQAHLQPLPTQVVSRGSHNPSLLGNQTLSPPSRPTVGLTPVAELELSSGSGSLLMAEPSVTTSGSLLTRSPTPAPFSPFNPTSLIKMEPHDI
Outline: as §1

ELK4 = molecular target: T9, ELK4 (Homo sapiens, UniProt P28324-2 1-405); conditions: protein: recombinant; tags: N-terminal GST; dsDNA, one strand shown
T9 sequence: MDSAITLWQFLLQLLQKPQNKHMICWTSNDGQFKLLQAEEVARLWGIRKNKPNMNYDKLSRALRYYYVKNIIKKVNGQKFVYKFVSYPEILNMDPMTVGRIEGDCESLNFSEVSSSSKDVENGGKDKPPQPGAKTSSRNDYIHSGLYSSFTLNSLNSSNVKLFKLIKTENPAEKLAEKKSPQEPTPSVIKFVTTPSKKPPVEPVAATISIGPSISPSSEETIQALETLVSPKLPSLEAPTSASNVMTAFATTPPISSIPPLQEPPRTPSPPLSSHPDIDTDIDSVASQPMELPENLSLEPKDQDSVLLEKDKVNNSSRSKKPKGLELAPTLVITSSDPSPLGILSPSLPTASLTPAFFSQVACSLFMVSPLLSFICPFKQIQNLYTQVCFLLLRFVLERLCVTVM
Outline: as §1

ETV2 = molecular target: T10, ETV2 (Homo sapiens, UniProt O00321 1-342); conditions: protein: recombinant; tags: N-terminal GST; dsDNA, one strand shown
T10 sequence: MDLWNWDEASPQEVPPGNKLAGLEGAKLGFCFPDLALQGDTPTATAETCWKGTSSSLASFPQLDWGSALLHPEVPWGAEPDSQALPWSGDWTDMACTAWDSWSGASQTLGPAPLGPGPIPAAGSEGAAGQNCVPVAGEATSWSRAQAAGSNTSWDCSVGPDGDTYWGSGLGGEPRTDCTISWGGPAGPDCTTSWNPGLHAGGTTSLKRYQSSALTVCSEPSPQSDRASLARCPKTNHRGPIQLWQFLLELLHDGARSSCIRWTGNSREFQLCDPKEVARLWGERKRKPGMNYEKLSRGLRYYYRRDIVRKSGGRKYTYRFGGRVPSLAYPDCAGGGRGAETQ
Outline: as §1

ELF3 = molecular target: T11, ELF3 (Homo sapiens, UniProt P78545 1-371); conditions: protein: recombinant; tags: N-terminal GST; dsDNA, one strand shown
T11 sequence: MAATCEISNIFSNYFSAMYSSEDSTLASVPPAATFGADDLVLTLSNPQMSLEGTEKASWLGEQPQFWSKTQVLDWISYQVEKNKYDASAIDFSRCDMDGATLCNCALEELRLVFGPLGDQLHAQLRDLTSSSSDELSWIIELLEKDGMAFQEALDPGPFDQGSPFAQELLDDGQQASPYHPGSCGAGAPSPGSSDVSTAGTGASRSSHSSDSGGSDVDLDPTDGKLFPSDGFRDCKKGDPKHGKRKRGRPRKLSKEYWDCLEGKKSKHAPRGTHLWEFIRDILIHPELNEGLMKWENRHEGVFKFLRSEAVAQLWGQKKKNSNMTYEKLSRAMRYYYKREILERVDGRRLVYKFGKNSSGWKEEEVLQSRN
Outline: as §1

CRX = CRX (Homo sapiens, UniProt O43186 1-299); conditions: protein: recombinant; tags: N-terminal GST; dsDNA, one strand shown
Chain of CRX (O43186 whole entry): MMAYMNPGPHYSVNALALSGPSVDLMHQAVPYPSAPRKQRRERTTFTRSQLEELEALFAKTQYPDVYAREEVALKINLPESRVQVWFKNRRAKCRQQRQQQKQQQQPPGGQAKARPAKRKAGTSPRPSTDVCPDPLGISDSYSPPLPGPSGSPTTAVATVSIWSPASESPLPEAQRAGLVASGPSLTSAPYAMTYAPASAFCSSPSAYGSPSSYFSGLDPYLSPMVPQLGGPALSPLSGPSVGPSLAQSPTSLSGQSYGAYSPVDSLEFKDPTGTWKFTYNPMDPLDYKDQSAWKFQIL
Outline: as §1

ETV1 = ETV1 (Homo sapiens, UniProt P50549 1-477); conditions: protein: recombinant; tags: N-terminal GST; dsDNA, one strand shown
Chain of ETV1 (P50549 whole entry): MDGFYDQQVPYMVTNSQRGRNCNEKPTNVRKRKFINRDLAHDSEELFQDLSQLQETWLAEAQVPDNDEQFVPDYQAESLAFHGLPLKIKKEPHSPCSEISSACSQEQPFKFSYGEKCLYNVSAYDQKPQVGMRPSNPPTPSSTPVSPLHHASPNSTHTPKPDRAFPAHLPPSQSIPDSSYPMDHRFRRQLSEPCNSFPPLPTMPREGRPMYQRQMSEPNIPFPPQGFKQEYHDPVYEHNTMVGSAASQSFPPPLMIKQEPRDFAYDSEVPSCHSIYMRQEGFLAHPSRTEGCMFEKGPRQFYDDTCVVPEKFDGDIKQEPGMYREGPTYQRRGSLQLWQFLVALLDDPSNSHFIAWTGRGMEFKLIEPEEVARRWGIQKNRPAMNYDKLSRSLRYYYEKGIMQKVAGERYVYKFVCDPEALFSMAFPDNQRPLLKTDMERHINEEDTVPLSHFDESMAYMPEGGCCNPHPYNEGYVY
Outline: as §1

## CTCAAC
FLI1
  binding signal: 1.25 fold enrichment (6-mer frequency, TF over GST control)
ELK1
  binding signal: 1.32 fold enrichment (6-mer frequency, TF over GST control)
GABPA
  binding signal: 1.33 fold enrichment (6-mer frequency, TF over GST control)
ERG
  binding signal: 1.24 fold enrichment (6-mer frequency, TF over GST control)
ELF1
  binding signal: 1.26 fold enrichment (6-mer frequency, TF over GST control)
EHF
  binding signal: 1.18 fold enrichment (6-mer frequency, TF over GST control)
SPI1
  binding signal: 1.18 fold enrichment (6-mer frequency, TF over GST control)
SPIB
  binding signal: 1.19 fold enrichment (6-mer frequency, TF over GST control)
ELK3
  binding signal: 1.28 fold enrichment (6-mer frequency, TF over GST control)
FEV
  binding signal: 1.32 fold enrichment (6-mer frequency, TF over GST control)
ETV5
  binding signal: 1.3 fold enrichment (6-mer frequency, TF over GST control)
HSF1
  binding signal: 1.1 fold enrichment (6-mer frequency, TF over GST control)
SPIC
  binding signal: 1.36 fold enrichment (6-mer frequency, TF over GST control)
ELF4
  binding signal: 1.3 fold enrichment (6-mer frequency, TF over GST control)
ELK4
  binding signal: 1.18 fold enrichment (6-mer frequency, TF over GST control)
ETV2
  binding signal: 1.29 fold enrichment (6-mer frequency, TF over GST control)
ELF3
  binding signal: 1.19 fold enrichment (6-mer frequency, TF over GST control)
CRX
  binding signal: 1.13 fold enrichment (6-mer frequency, TF over GST control)
ETV1
  binding signal: 1.24 fold enrichment (6-mer frequency, TF over GST control)
